From PubChem BioAssay (NCI) come the findings set out here.

Each structure is given as a SMILES string. This is part of a sample that, as a whole, favours compounds with a hit. Of some 79,000 tested, about 15% had one in any assay. Values without a mark were called inactive. Calls of active or inactive are those of the source. Rule as the data show it: active = growth inhibition above about 70%; inactive = the rest.

Assay [1] in a line: NCI Yeast Anticancer Drug Screen. Data for the rad50 strain (AID 155).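 Also: 0% = growth of vehicle-only cultures of the same strain.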 Conditions: S. cerevisiae rad50 strain growth inhibition; at 50.0 µM; hits give high values. Put shortly: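 Readout: growth inhibition relative to vehicle-treated cultures. Compound exposure was carried out in a genetically defined yeast strain deficient in DNA damage repair.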
The nature of assay [2]: NCI Yeast Anticancer Drug Screen. Data for the mec2-1 strain (AID 157). Conditions: S. cerevisiae mec2-1 strain, at 50.0 µM, hits give high values. Put shortly: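 Vehicle-treated cultures served as reference for growth inhibition of compound-exposed mec2-1 yeast.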
Assay [3] in a line: NCI Yeast Anticancer Drug Screen. Data for the sgs1 mgt1 strain (AID 161).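 Also: 0% = growth of cultures given vehicle only.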 Conditions: S. cerevisiae sgs1 mgt1 strain, at 50.0 µM, hits give high values. Put shortly: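 Genetically altered yeast, compound exposure, growth inhibition relative to vehicle.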
The nature of assay [4]: NCI Yeast Anticancer Drug Screen. Data for the cln2 rad14 strain (AID 165).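 Also: 0% = growth equal to vehicle treated cultures.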 Conditions: S. cerevisiae cln2 rad14 strain, at 50.0 µM, hits give high values. Put shortly:
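Each compound was tested on cln2 rad14 yeast. Inhibition of growth was calculated against vehicle-exposed controls.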

A short description of assay [5]: NCI Yeast Anticancer Drug Screen. Data for the bub3 strain (AID 167). Conditions: S. cerevisiae bub3 mutant strain, at 50.0 µM, hits give high values. Put shortly:
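Readout: yeast growth inhibition, expressed relative to vehicle-only wells. The test organism is a mutant strain from a panel with lesions in DNA repair or checkpoint genes.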

A short description of assay [6]: NCI Yeast Anticancer Drug Screen. Data for the mlh1 rad18 strain (AID 175). Conditions: S. cerevisiae mlh1 rad18 strain growth inhibition; at 50.0 µM; hits give high values. Put shortly:
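Vehicle-treated cultures served as the reference for growth inhibition in a yeast strain carrying DNA damage repair alterations exposed to each compound.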

As for `CC(=O)C(C)C(C)=O`, the growth inhibition is -2.95% in assay [1]; 0.7% in assay [2]; 1.4% in assay [3]; -21.6% in assay [4]; 22.6% in assay [5]; -0.85% in assay [6].

In the case of `CCC(C)NC(=O)c1ccc(Cl)cc1Cl` (stereo not given), the growth inhibition in assay [1] is 15.8%; in assay [2], -18.5%; in assay [3], -12.7%; in assay [4] it was -68.5%; in assay [5], -28.9%; in assay [6], -22.6%.

For the compound `CSc1nc(NC2OC(CO)C(O)C(O)C2O)c(Br)c(=O)n1C` (stereo not given), the growth inhibition is 0.4% in assay [1]; -1.7% in assay [2]; -6.3% in assay [3]; -8.75% in assay [4]; -2.75% in assay [5]; 20.1% in assay [6].

In the case of `Cc1ccccc1C1OC(=O)c2ccc3ccccc3c21` (stereo not given), the growth inhibition in assay [1] was 10.6%; in assay [2], 1.8%; in assay [3], 14.4%; in assay [4], 7.95%; in assay [5], 1.45%; in assay [6] it was 6.55%.

Consider `O=C(/C=C/c1ccc(OCC(=O)N2CCN(c3ccccc3)CC2)cc1)c1ccc(Cl)cc1`, for which the growth inhibition was 13.6% in assay [1]; 13.9% in assay [2]; -5.8% in assay [3]; 0.55% in assay [4]; 2.7% in assay [5]; -4.45% in assay [6].

As to `C[C@@H](C1CC[C@H]2[C@@H]3[C@@H]4O[C@@H]4[C@@]4(O)CC=CC(=O)[C@]4(C)[C@H]3C[C@H](O)[C@]12C)[C@H]1C[C@]2(C)O[C@]2(C)C(=O)O1` (stereo not given in full), the growth inhibition is 1.35% in assay [1]; -3.25% in assay [2]; -2.9% in assay [3]; 29.5% in assay [4]; 2.65% in assay [5]; -48.6% in assay [6].

As to `CN(C)CC1CCC(CN(C)C)C(=O)C1=O` (stereo not given), the growth inhibition in assay [1] is -36%; in assay [2], -39.4%; in assay [3], -64.5%; in assay [4], -14.7%; in assay [5], -31.3%; in assay [6], -31.3%.

For the compound `CC1=C(CO)C(=O)O[C@@H]([C@@H](C)[C@H]2CC[C@H]3[C@@H]4C[C@@H](O)[C@@]5(O)CC=CC(=O)[C@]5(C)[C@H]4CC[C@]23C)C1`, the growth inhibition in assay [1] was -6.5%; in assay [2] it was -7.15%; in assay [3] it was -17.7%; in assay [4] it was -9.55%; in assay [5] it was -36.2%; in assay [6] it was -77.1%.

`CNC(=S)n1ncnc1N`: the growth inhibition was 11% in assay [1]; -5.95% in assay [2]; -2.9% in assay [3]; -17.8% in assay [4]; -3.75% in assay [5]; 8.25% in assay [6].

In the case of `Oc1ccc(C2SCc3nc4ccccc4n32)cc1` (stereo not given), the growth inhibition in assay [1] was -7.85%; in assay [2] it was -17.9%; in assay [3], -35.9%; in assay [4] it was -7.3%; in assay [5], -45.1%; in assay [6], -25.1%.

As to `O=C(Nc1c(Cl)c(Cl)c2c(c1Cl)Cc1cc(Cl)ccc1-2)C(Cl)Cl`, the growth inhibition was 36.9% in assay [1]; 10.7% in assay [2]; 1.5% in assay [3]; 26.1% in assay [4]; 3.85% in assay [5]; 25.4% in assay [6].

Regarding `COCC(=O)C(C(C)=O)C(c1ccc(N(C)C)cc1)C(C(C)=O)C(=O)COC` (stereo not given), the growth inhibition in assay [1] was -12.2%; in assay [2], -10.6%; in assay [3], -12.7%; in assay [4], -69.7%; in assay [5] it was 2.8%; in assay [6] it was -9.35%.

Take `O=C(CN1C(=O)c2cccc3c(Br)ccc(c23)C1=O)c1ccc(Cl)cc1`: the growth inhibition is -14.2% in assay [1]; -12.7% in assay [2]; 5.85% in assay [3]; 5% in assay [4]; 6.8% in assay [5]; 13.6% in assay [6].

Regarding `Brc1ccc(-c2ccc(-c3ccc(Br)cc3)s2)cc1`, the growth inhibition in assay [1] is 30.4%; in assay [2], 13.8%; in assay [3], 36.5%; in assay [4], 19.8%; in assay [5], -1.55%; in assay [6], 4%.

As for `COC(=O)C(CC(=O)[C@H]1CC[C@H]2[C@@H]3CC=C4C[C@@H](OC(C)=O)CC[C@]4(C)[C@H]3CC[C@]12C)OC(C)=O` (stereo not given in full), the growth inhibition is 18.7% in assay [1]; -6.2% in assay [2]; 26.7% in assay [3]; 28.9% in assay [4]; -1.75% in assay [5]; 8.7% in assay [6].

As for `C=C(C)Cn1cnc2c1c(=O)n(C)c(=O)n2C`, the growth inhibition in assay [1] was -0.15%; in assay [2], -9.6%; in assay [3] it was -14.4%; in assay [4], -37.6%; in assay [5], -14.1%; in assay [6] it was -5.6%.

Turning to `c1ccc(-c2csnn2)cc1`, the growth inhibition was -8.6% in assay [1]; -12.2% in assay [2]; -4.05% in assay [3]; -17.8% in assay [4]; -13.4% in assay [5]; -11.8% in assay [6].

Regarding `Cc1ccc(NCC#N)cc1`, the growth inhibition in assay [1] was 27.1%; in assay [2], 15.2%; in assay [3] it was -1.1%; in assay [4] it was -12.6%; in assay [5] it was 15.4%; in assay [6], 36.5%.

`O=[N+]([O-])c1ccc2nc(Cl)n[n+]([O-])c2c1`: the growth inhibition in assay [1] is 88.7% (active); in assay [2] it was 93% (active); in assay [3] it was 91.5% (active); in assay [4], 89.3% (active); in assay [5], 91.1% (active); in assay [6], 91.8% (active).

Regarding `CCC1(O)C(=O)Nc2ccccc2C1=O` (stereo not given), the growth inhibition in assay [1] is -3%; in assay [2], -22.8%; in assay [3] it was -17.3%; in assay [4], -13.6%; in assay [5] it was -23.1%; in assay [6] it was -5.85%.
